The source made the active and inactive calls. No rule for the calls is given here.

For this experiment, the target named is Pantothenate synthetase (Mycobacterium tuberculosis (strain ATCC 25618 / H37Rv)) (UniProt P9WIL5). The experiment can be described thus: Coupled enzyme confirmation of inhibitors against recombinant Mtb PanC (AID 375).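 Also: 0% = full reaction with vehicle and 100% = no enzyme background.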 Conditions: coupled enzyme assay; at 10 µM, stronger effect = higher value.
Sequence of Pantothenate synthetase (Mycobacterium tuberculosis (strain ATCC 25618 / H37Rv)) (P9WIL5 whole entry, looked up): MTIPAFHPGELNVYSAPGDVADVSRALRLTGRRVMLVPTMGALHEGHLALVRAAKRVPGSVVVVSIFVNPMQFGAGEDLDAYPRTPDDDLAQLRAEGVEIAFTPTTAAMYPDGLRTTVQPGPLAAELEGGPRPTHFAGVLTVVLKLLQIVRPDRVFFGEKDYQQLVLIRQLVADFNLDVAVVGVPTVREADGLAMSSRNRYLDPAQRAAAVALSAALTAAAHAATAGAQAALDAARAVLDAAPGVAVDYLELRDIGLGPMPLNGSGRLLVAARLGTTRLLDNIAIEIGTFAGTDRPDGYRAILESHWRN
Regarding `Cc1cc(NC(=O)COc2cccc3cccnc23)no1`, the inhibition is 6% (inactive).
`OCCNc1ncnc2c1c(-c1ccccc1)c(-c1ccccc1)n2Cc1ccco1`: the inhibition was 1% (inactive).
Turning to `COc1ccc(CN2C(=O)c3ccccc3C2C(=O)NC2CCCC2)c(OC)c1` (stereo not given), the inhibition is 0% (inactive).
Take `COc1ccc(C(=O)Nc2ccccc2C(=O)NCCN2CCOCC2)cc1`: the inhibition is 0% (inactive).
With `Cc1ccc2occ(CN3CCN(c4ccccc4)CC3)c(=O)c2c1` the figure was 0% (inactive); with `Cc1nn(C)c(C)c1S(=O)(=O)N1CCCC(C(=O)N2CCN(c3ccc(Cl)cc3)CC2)C1` (stereo not given), 0% (inactive).
With `CCCC1CCC(C(=O)Nn2c(C)nc3ccccc3c2=O)CC1` (stereo not given) the figure was 8% (inactive).
Take `CC(=O)NC1(C(F)(F)F)NC(=O)N(CC(C)C)C1=O` (stereo not given): the inhibition is 0% (inactive).
With `C=CCNc1oc(-c2cccc3ccccc23)nc1C#N` the figure was 0% (inactive); with `Cc1ccc(Cn2c(SCC(N)=O)nc3c2c(=O)n(C)c(=O)n3C)cc1`, 0% (inactive).
With `Cc1ccc2[nH]c3c(c2c1)CN(C(=O)CN1CCN(c2cccc(C)c2C)CC1)CC3` the figure was 0% (inactive).
In the case of `COC(=O)c1cc(Br)ccc1-c1ccc(/C=N/n2nnnc2N)o1` it was 7% (inactive); in that of `O=C(OCC#CCSc1nc2ccccc2s1)c1ccco1`, 3% (inactive); in that of `COC(=O)c1ccc(CSc2ncnc3c2nnn3-c2ccc(OC)cc2)o1`, 0% (inactive).
In the case of `COc1cccc(-c2cc(C(=O)NCc3ccc(Cl)cc3)no2)c1`, the inhibition is 0% (inactive).
With `CCCCc1cc(=O)oc2cc(C)cc(OC(C)C(=O)O)c12` (stereo not given) the figure was 0% (inactive); with `CCOC(=O)c1cc(C)sc1N1C(=O)C2C3C=CC(C3)C2C1=O` (stereo not given), 0% (inactive); with `COc1ccc2c(c1)[nH]c1c(=O)n(CCN(C)C)cnc12`, 0% (inactive).
With `NC(=O)C1CCN(C(=O)c2cc3n(n2)C(C(F)(F)F)CC(c2ccco2)N3)CC1` (stereo not given) the figure was 0% (inactive); with `CCCCP(=O)(CCCC)Cc1ccccc1O`, 0% (inactive); with `CCCn1c(=NC(C)=O)c(C#N)cc2c(=O)n3cccc(C)c3nc21`, 0% (inactive).
For `CCOc1ccc(-c2nc(S(=O)(=O)c3ccccc3)c(NCc3cccnc3)o2)cc1`, the inhibition was 0% (inactive).
In the case of `Cc1cc(=O)n2nc(N3CCC(C(=O)N4CCN(Cc5ccccc5)CC4)CC3)sc2n1` it was 2% (inactive).
With `O=C(CN(c1ccc(F)cc1)S(=O)(=O)c1ccc2c(c1)OCCO2)Nc1cccnc1` the figure was 0% (inactive); with `CCOC(=O)c1c(NC(=O)CSc2nnc(-c3cccnc3)o2)sc(C)c1C`, 4% (inactive).
With `Cc1c(C(=O)Nc2nnc(C(F)(F)F)s2)oc2ccccc12` the figure was 5% (inactive); with `CC(C)(C)OC(=O)N1CC(O)CC1C(=O)OCC(=O)c1ccc(Cl)cc1` (stereo not given), 0% (inactive).
Consider `CCOC(=O)c1c(NC(=O)c2cccs2)sc2c1CCN(C(=O)OCC)C2`, for which the inhibition was 0% (inactive).
With `N#Cc1nc(COc2ccccc2)oc1NCCN1CCOCC1` the figure was 0% (inactive); with `O=C(O)c1c(Cl)c(Cl)c(Cl)c(Cl)c1C(=O)N1CCOCC1`, 0% (inactive).
With `CCn1c(SCc2nc3ccccc3c(=O)[nH]2)nnc1-c1cccnc1` the figure was 4% (inactive).
In the case of `CCOc1ccccc1OCC(=O)NCc1ccco1` it was 0% (inactive); in that of `CNC(=O)CC(C(=O)O)c1ccc(OC(C)C)cc1` (stereo not given), 0% (inactive); in that of `C#CCSc1nnc(-c2ccccc2)c(=O)[nH]1`, 0% (inactive).
For the compound `CCOC(=O)C1=C(C)NC(C)=C(C(=O)OCC)C1C(=O)OC1CCOC1=O` (stereo not given), the inhibition is 13% (inactive).
In the case of `O=C1CCCN1Cc1ncnn1-c1ccccc1` it was 4% (inactive); in that of `CCOC(=O)c1c(C)c(C(=O)NCCN2CCOCC2)c(C)n1C`, 4% (inactive); in that of `COCCn1c(N)c(C(=O)Nc2sc3c(c2C(=O)OC)CCCC3)c2nc3ccccc3nc21`, 1% (inactive).
With `CCOc1ccccc1N1C(=O)CC(Sc2ncccc2C(=O)O)C1=O` (stereo not given) the figure was 0% (inactive); with `COc1ccc2[nH]c(=O)c(CN(C(=O)c3ccncc3)C(C)C)cc2c1`, 0% (inactive).

These data come from PubChem BioAssay.
